From PubChem BioAssay (NCI)
This is part of a sample that, as a whole, favours compounds with a hit. Of some 79,000 tested, about 15% had one in any assay. Rule as the data show it: active = growth inhibition above about 70%; inactive = the rest. Where a SMILES comes first, the peptide text is derived from it. [ ]: non-standard residue; d: D form. The star is where a group is joined. ξ: configuration not given here. ξF = NC(Cc1ccccc1)C(=O)O; Cbz = O=C(OCc1ccccc1)*; Sar = CNCC(=O)O

Columns and labels:
[1] = NCI Yeast Anticancer Drug Screen. Data for the rad50 strain (AID 155);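 also: 0% = growth of vehicle-only cultures of the same strain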; details: S. cerevisiae rad50 strain growth inhibition; at 50.0 µM; stronger effect = higher value
In short: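 Yeast carrying a defined DNA repair defect were exposed to test compounds, and growth was compared with vehicle-treated controls to give percent inhibition.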

[2] = NCI Yeast Anticancer Drug Screen. Data for the mec2-1 strain (AID 157); details: S. cerevisiae mec2-1 strain, at 50.0 µM, stronger effect = higher value
In short: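 Compounds were applied to mec2-1 yeast cells. Their growth was then compared with that of vehicle-treated cultures to give growth inhibition.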

[3] = NCI Yeast Anticancer Drug Screen. Data for the sgs1 mgt1 strain (AID 161);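 also: 0% = growth of cultures given vehicle only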; details: S. cerevisiae sgs1 mgt1 strain, at 50.0 µM, stronger effect = higher value
In short: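 This yeast growth screen uses a strain with defined DNA-repair lesions; compound-treated growth is compared with vehicle-treated growth.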

[4] = NCI Yeast Anticancer Drug Screen. Data for the cln2 rad14 strain (AID 165);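 also: 0% = growth equal to vehicle treated cultures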; details: S. cerevisiae cln2 rad14 strain, at 50.0 µM, stronger effect = higher value
In short: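 Strain: cln2 rad14 yeast, altered in cell cycle control and DNA damage repair. Read-out: growth inhibition vs vehicle.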

[5] = NCI Yeast Anticancer Drug Screen. Data for the bub3 strain (AID 167); details: S. cerevisiae bub3 mutant strain, at 50.0 µM, stronger effect = higher value
In short: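 Compounds were applied to a genetically altered yeast strain carrying a cell-cycle control defect. Growth inhibition was scored against vehicle-treated controls.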

[6] = NCI Yeast Anticancer Drug Screen. Data for the mlh1 rad18 strain (AID 175); details: S. cerevisiae mlh1 rad18 strain growth inhibition; at 50.0 µM; stronger effect = higher value
In short: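 A repair-deficient yeast strain is exposed to test compound, and growth is scored relative to vehicle-treated controls.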

Measured: growth inhibition

CN(C)c1ccc(/C=N/NC(=O)c2ccccc2NC(=O)C2CC2)cc1
inactive: [1] -11.4% | [2] 1.4% | [3] 27% | [4] -18.8% | [5] 24.8% | [6] 26.6%

O=C(CC(C(=O)c1cccs1)c1cccs1)c1ccccc1Cl (stereo unspecified)
inactive: [1] -10% | [2] -27.6% | [3] -12.6% | [4] -11.3% | [5] -3.8% | [6] -8.15%

CCOC(SCC)C(O)C(O)C(O)C(O)CO (stereo unspecified)
inactive: [1] -1.9% | [2] -4.2% | [3] 20.4% | [4] -14.7% | [5] -7.8% | [6] -21.6%

CC(C)=C1C=C(C(C)(C)C)C(=O)C(C(C)(C)C)=C1
inactive: [1] 29.9% | [2] -5.9% | [3] -1.8% | [4] 17.4% | [5] 9.15% | [6] 28.4%

N#CCCN1CCCC1=O
inactive: [1] -11.8% | [2] -7.55% | [3] -12.5% | [4] -22.4% | [5] 6% | [6] 6.15%

O=NC(C[N+](=O)[O-])c1ccccc1 (stereo unspecified)
inactive: [1] 4.6% | [2] -21.9% | [3] 2.7% | [4] -40.7% | [5] 6.55% | [6] -24.4%

Cc1ccc(NC(=S)N2CCCCC2)cc1C
inactive: [1] -1.9% | [2] 13.2% | [3] 19.3% | [4] -19.2% | [5] 25.4% | [6] 15.4%

O=c1ccc2cc(Br)ccc2o1
inactive: [1] 6.65% | [2] 16.7% | [3] 16.6% | [4] -16.4% | [5] 10.7% | [6] 4.35%

CCCCCN1C(=O)N=NC1=S
inactive: [1] 4.65% | [2] 8.15% | [3] 19.2% | [4] 2.7% | [5] -13.8% | [6] -2.5%

COc1ccc2c(ccc[n+]2CC(=O)c2ccc(Cl)cc2)c1
inactive: [1] -35.9% | [2] -8.35% | [3] -17.2% | [4] 28.4% | [5] -0.5% | [6] -3.7%

Nc1nc2scnc2c(=O)[nH]1
inactive: [1] 7.1% | [2] -4.35% | [3] -3.25% | [4] -7.95% | [5] -8.5% | [6] 8.35%

Cc1cc(=O)[nH]c2nc(N)ccc12
inactive: [1] -9.5% | [2] -8.25% | [3] 11.7% | [4] -24.9% | [5] 7.8% | [6] -18.9%

COc1cc(-c2ccc(NC(=O)N3CC3)c(OC)c2)ccc1NC(=O)N1CC1
inactive: [1] 8.8% | [2] -2.5% | [3] 8.3% | [4] 19.4% | [5] -0.4% | [6] 10.7%

CN1C(c2ccccc2)NC(=O)C12CCN(CCCC(=O)c1ccccc1)CC2 (stereo unspecified)
inactive: [1] 63.5% | [2] 39.7% | [3] 53.2% | [4] 19.5% | [5] 17.9% | [6] 45.2%

COc1ccc(C2SCC(=O)N2c2nncs2)cc1F (stereo unspecified)
inactive: [1] 6.2% | [2] 1.55% | [3] 20.9% | [4] 2.9% | [5] 12.6% | [6] 20.2%

CN(CC(=O)NC(Cc1ccccc1)C(=O)O)C(=O)OCc1ccccc1 (stereo unspecified) (Cbz-[Sar]-[ξF]-OH)
inactive: [1] -16.9% | [2] -7.95% | [3] -1.2% | [4] -6.2% | [5] -16.1% | [6] -10.6%

COC(=O)C1=C(C)NC(C)=C(C(=O)OC)C1c1cc2ccccc2n2nnnc12
inactive: [1] 26.7% | [2] 11.1% | [3] 31.2% | [4] -1.75% | [5] 7.5% | [6] 47.4%

CC1=Nn2c(nnc2-c2ccc(Cl)cc2)NC(C)(C)C1
inactive: [1] 25.2% | [2] 5.55% | [3] 7.65% | [4] 7.95% | [5] 39.1% | [6] 26.3%

c1ccc2c3nnc(c2c1)SCCSCCCSCCS3
inactive: [1] -24.4% | [2] -31.4% | [3] -2.2% | [4] -5.25% | [5] 8.65% | [6] -30.4%

Cc1cc(Cl)ccc1OCC(=O)OCC(C)(C)[N+](=O)[O-]
inactive: [1] 6.05% | [2] 19.1% | [3] 20.4% | [4] -80.2% | [5] 36.6% | [6] 33.7%

O=c1ccc(=O)c2c(=O)c3cc4[nH]c5ccccc5[nH]c4cc3c(=O)c12
inactive: [1] 2.25% | [2] -7.05% | [3] 0.55% | [4] 1.85% | [5] -5.6% | [6] 5.2%
